Among the test systems are T-47D breast; BT-549 breast; MDA-MB-435 melanoma; MCF7 breast; HCT-116 colon; HCC-2998 colon; KM12 colon; SW-620 colon.
Experiment in all cases: NCI-60 one-dose screen, 48 h (100 = growth as untreated, 0 = no growth, -100 = all killed)
What all share (conditions): 10 µM unless noted

About 83,000 compounds went through this panel and 20% of them were active in at least one assay; those are over-represented in the sample as a whole.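 Each cell line was grown in a 96-well plate and treated with one concentration of compound for 48 hours. Values below 10 were considered active.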 Unmarked numbers belong to inactive results. Activity calls are given as the source filed them.

For the molecule `CCCCCCCCCCCCCCCCNCCC[C@@H](C)[C@H]1CC[C@H]2[C@@H]3[C@H](OCCCN)C[C@@H]4C[C@H](OCCCN)CC[C@]4(C)[C@H]3C[C@H](OCCCN)[C@]12C`, the growth is -20.9% (active) with T-47D breast; -26% (active) with BT-549 breast; -28.3% (active) in the test on MDA-MB-435 melanoma; -44.3% (active) with MCF7 breast; -16.6% (active) in the test with HCT-116 colon; -32.4% (active) in the test with HCC-2998 colon. Further, the growth in the test with KM12 colon is -24.3% (active).

As for `CS(=O)(=O)c1ccc(-c2cnc3ccc(-c4cccc(S(C)(=O)=O)c4)nn23)cc1`, the growth with T-47D breast is 18.7%; with BT-549 breast, 23%; in the test with MDA-MB-435 melanoma it was 49.6%; with MCF7 breast it was 18.4%; in the test on HCT-116 colon it was 34%; in the test with HCC-2998 colon, 55.4%. The growth in the test on KM12 colon was 47.1%.

`COc1ncc(-c2ccc3ncnc(Nc4cccc(Cl)c4)c3c2)cc1NS(C)(=O)=O`: the growth in the test on T-47D breast is -6.68% (active); in the test on BT-549 breast, 25.3%; with MDA-MB-435 melanoma, 41.9%; in the test on MCF7 breast, 7.7% (active); with HCT-116 colon, 47%; in the test on HCC-2998 colon it was 56.8%. In addition, the growth with KM12 colon was 55.3%.

As to `COC(/C=C/c1ccc([N+](=O)[O-])cc1)OC`, the growth with T-47D breast is 52%; in the test on BT-549 breast it was 118%; with MDA-MB-435 melanoma, 96.8%; with SW-620 colon it was 85.2%; with MCF7 breast it was 77.2%; in the test with HCT-116 colon, 27.3%. The growth with KM12 colon is 110%.

For `CCCCCCNC(=O)Oc1ccc(/C(=C(\C)c2ccccc2)c2ccc(OCCN(CC)CC)cc2)cc1`, the growth is 35.5% with T-47D breast; 71.8% in the test with BT-549 breast; 45.6% in the test on MDA-MB-435 melanoma; 16.1% in the test with MCF7 breast; 30.2% with HCT-116 colon; 60% with HCC-2998 colon. The growth with KM12 colon is 37.8%.

For `C=C(C[n+]1ccccc1)[C@@H]1CC[C@]2(C(=O)OC)CC[C@]3(C)[C@H](CC[C@@H]4[C@@]5(C)CC[C@H](O)C(C)(C)[C@@H]5CC[C@]43C)[C@@H]12`, the growth was 82.5% in the test on T-47D breast; 99% in the test on BT-549 breast; 91.8% with MDA-MB-435 melanoma; 97.7% in the test on MCF7 breast; 97% in the test with HCT-116 colon; 104% in the test with HCC-2998 colon. For the same molecule, the growth in the test on KM12 colon is 103%.

As to `COc1cc(-c2c3sc(=O)[nH]c3nc3c2c(=O)[nH]n3C(C)C)cc2c1OCO2`, the growth is 105% in the test with T-47D breast; 105% with BT-549 breast; 104% in the test with MDA-MB-435 melanoma; 104% with SW-620 colon; 91.7% in the test with MCF7 breast; 106% with HCT-116 colon. The growth in the test on KM12 colon was 101%.

On to `OCC1C2C=CC(C2)C1CO` (stereo not drawn), for which the growth with T-47D breast is 153%; with BT-549 breast, 98.7%; in the test on MDA-MB-435 melanoma it was 109%; in the test with MCF7 breast, 111%; with HCT-116 colon, 96.7%; in the test on HCC-2998 colon, 125%. In addition, in the test with KM12 colon, the growth is 106%.

Consider `CC#Cc1nc2ccccc2c(=O)[nH]1`, for which the growth in the test on T-47D breast was 67.3%; in the test on BT-549 breast, 20.4%; in the test with MDA-MB-435 melanoma, 25.6%; in the test with MCF7 breast, 23.5%; with HCT-116 colon, 41.1%; in the test with HCC-2998 colon it was 13.7%. For the same molecule, the growth in the test with KM12 colon was 41.1%.

On to `COc1ccc(-c2c3c(nc4n[nH]c(-c5ccc(Cl)cc5)c24)-c2ccccc2C(=O)C3=O)cc1`, for which the growth was 17% with T-47D breast; 20.5% in the test with BT-549 breast; -86.2% (active) in the test with MDA-MB-435 melanoma; 1.77% (active) in the test with MCF7 breast; -44.5% (active) in the test on HCT-116 colon; -25.5% (active) in the test with HCC-2998 colon. Also, the growth with KM12 colon is -20.6% (active).

As for `COc1ccc(C(=O)c2sc3nc4c(c(C(F)(F)F)c3c2N)CN(C(C)=O)CC4)cc1OC`, the growth with BT-549 breast is 99.6%; in the test with MDA-MB-435 melanoma it was 99.7%; with MCF7 breast, 83.4%; with HCT-116 colon it was 89.3%; in the test with HCC-2998 colon, 94.9%; in the test with KM12 colon, 97.6%.

For the molecule `CCCCCCCCCC(=O)Oc1ccc(/C(=C(/C)c2ccccc2)c2ccc(OCCN3CCCC3)cc2)cc1`, the growth is 3.1% (active) with T-47D breast; -59% (active) with MDA-MB-435 melanoma; -14.1% (active) in the test with MCF7 breast; 15.8% in the test with HCT-116 colon; -11.2% (active) in the test with HCC-2998 colon; 15.2% in the test with KM12 colon.

On to `CC1=C(NCCN2CCCC2)C(=O)c2c(OCc3cccc(Cl)c3)cccc2C1=O`, for which the growth is 59.9% in the test on T-47D breast; 61.8% in the test on MDA-MB-435 melanoma; 85.1% in the test on SW-620 colon; 57.5% with MCF7 breast; 43.9% in the test with HCT-116 colon; 84.4% with HCC-2998 colon. In addition, the growth with KM12 colon is 81%.

As to `CC1=C(NCCN2CCCC2)C(=O)c2c(OCc3ccc(C(F)(F)F)cc3)cccc2C1=O`, the growth in the test with T-47D breast is 73.6%; in the test with MDA-MB-435 melanoma, 70.9%; in the test on SW-620 colon, 83.5%; with MCF7 breast it was 59.9%; in the test with HCT-116 colon, 33.9%; in the test with HCC-2998 colon it was 107%. The growth with KM12 colon was 85%.

Turning to `N#Cc1ccc(NC(=O)Nc2ccc(Cc3ccc(NC(=O)Nc4ccc(C#N)cc4)cc3)cc2)cc1`, the growth with BT-549 breast was 20.7%; in the test on MDA-MB-435 melanoma it was 7.5% (active); in the test with SW-620 colon, 34%; with MCF7 breast, 6.82% (active); in the test with HCT-116 colon, 18.8%; in the test on HCC-2998 colon, 40.1%. Besides, in the test on KM12 colon, the growth was 18.7%.

As for `COC(=O)[C@@H]1CC[C@]2(C)[C@H](CC[C@@H]3O[C@@]32C)[C@@]1(C)CC(=O)c1ccoc1`, the growth was 105% in the test with T-47D breast; 104% in the test on MDA-MB-435 melanoma; 88.3% in the test with SW-620 colon; 93% in the test on MCF7 breast; 98.4% in the test with HCT-116 colon; 93.1% in the test with HCC-2998 colon. For the same molecule, the growth with KM12 colon is 108%.

For `NC(=S)N/N=C/c1ccc(OCc2ccccc2)cc1`, the growth in the test on T-47D breast was 20.8%; in the test on MDA-MB-435 melanoma, 74%; with SW-620 colon, 66.2%; in the test on MCF7 breast, 52.1%; with HCT-116 colon, 52.5%; in the test on HCC-2998 colon it was 79.2%. The growth in the test on KM12 colon was 84.6%.

With `O=C(Nc1cccc2[nH]c(C(F)(F)F)nc12)c1ccc(Br)cc1F`, the growth is 19.4% in the test on BT-549 breast; 26.9% in the test on MDA-MB-435 melanoma; 41.6% in the test with SW-620 colon; 27.1% in the test on MCF7 breast; 22.7% in the test with HCT-116 colon; 48.3% in the test with HCC-2998 colon. For the same molecule, in the test with KM12 colon, the growth is 27%.

As to `CC1(C)OCC2OC3(C(=O)O)OC(C)(C)OC3C2O1` (stereo not drawn), the growth in the test with T-47D breast was 95.4%; with MDA-MB-435 melanoma, 104%; in the test with SW-620 colon, 109%; in the test on MCF7 breast it was 112%; in the test with HCT-116 colon, 106%; in the test with HCC-2998 colon, 102%. Further, the growth in the test on KM12 colon is 100%.

Turning to `COc1ccc(-c2cnoc2-c2cc(OC)c3c(c2)OCCO3)cc1`, the growth was 3.85% (active) with BT-549 breast; -27.9% (active) with MDA-MB-435 melanoma; 19.5% with SW-620 colon; 12.4% in the test on MCF7 breast; -12.3% (active) with HCT-116 colon; 8.32% (active) in the test with HCC-2998 colon. In addition, in the test on KM12 colon, the growth is 3.62% (active).

For the molecule `CC/C(=C(\c1ccccc1)c1ccc(OCCNC)cc1)c1ccccc1`, the growth is -91.2% (active) in the test on BT-549 breast; -93.8% (active) in the test on MDA-MB-435 melanoma; -57.6% (active) with SW-620 colon; -95.8% (active) in the test with MCF7 breast; -96% (active) in the test with HCT-116 colon; -99.7% (active) in the test with HCC-2998 colon. The growth in the test with KM12 colon was -77.7% (active).

Regarding `Cc1cc(OCc2ccc(C(F)(F)F)cc2)c2c(c1)C(=O)C=C(NCCN1CCCC1)C2=O`, the growth in the test with T-47D breast is 42.8%; in the test with MDA-MB-435 melanoma it was -23.5% (active); in the test with SW-620 colon, 74.7%; in the test on MCF7 breast it was 31%; in the test with HCT-116 colon it was 19.6%; in the test on HCC-2998 colon, 15.2%. Besides, the growth in the test on KM12 colon was 79.1%.

As for `C=C(CN1CCN(c2cccc(C(F)(F)F)n2)CC1)c1ccc(C(=O)Nc2ccccc2N)cc1`, the growth in the test with BT-549 breast was 22.8%; with MDA-MB-435 melanoma, -9.74% (active); with SW-620 colon it was 55.2%; with MCF7 breast, 1.51% (active); in the test with HCT-116 colon, 15.5%; in the test with HCC-2998 colon it was -41% (active). In addition, the growth with KM12 colon was -3.75% (active).

`COc1ccccc1-c1ccc2c(N)c(C(=O)c3ccc4c(c3)OCO4)sc2n1`: the growth in the test with BT-549 breast is 71.4%; with MDA-MB-435 melanoma, 2.68% (active); in the test with SW-620 colon, 42.2%; in the test with MCF7 breast, 36.3%; in the test on HCT-116 colon it was 42.4%; in the test with HCC-2998 colon it was 71.4%. The growth with KM12 colon is 53.8%.

As to `Cc1cc2c(cc1C)NC1=C(N2)OC(c2c3ccccc3cc3ccccc23)C1=O` (stereo not drawn), the growth is 0.106% (active) in the test with BT-549 breast; -7.13% (active) in the test with MDA-MB-435 melanoma; 19.3% in the test with SW-620 colon; 5.73% (active) in the test on MCF7 breast; -5.82% (active) in the test with HCT-116 colon; 7.57% (active) with HCC-2998 colon. The growth in the test with KM12 colon was 9.94% (active).

For `COc1cnc2c(c1)C(=O)c1c-2n(CCCN2CCNCC2)c(=O)c2cc([N+](=O)[O-])ccc12`, the growth is -52.2% (active) in the test on T-47D breast; -92% (active) in the test with MDA-MB-435 melanoma; -70% (active) in the test with SW-620 colon; -63.5% (active) in the test with MCF7 breast; -93.6% (active) with HCT-116 colon; 36.2% in the test with HCC-2998 colon. Also, the growth with KM12 colon is -75.5% (active).

In the case of `COc1cc(/C=C2\CN(C(=O)CCN3CCC(=NO)CC3)C/C(=C\c3cc(OC)c(OC)c(OC)c3)C2=O)cc(OC)c1OC`, the growth in the test with T-47D breast was 4.37% (active); in the test with MDA-MB-435 melanoma, -81.9% (active); with MCF7 breast it was -54.3% (active); with HCT-116 colon, -56.7% (active); in the test on HCC-2998 colon it was -79.8% (active); with KM12 colon, -83.9% (active).

Consider `O=C(O)c1c([N+](=O)[O-])cnc2ccccc12`, for which the growth in the test with T-47D breast is 83.5%; with MDA-MB-435 melanoma it was 102%; in the test on SW-620 colon, 101%; with MCF7 breast, 93%; in the test with HCT-116 colon, 97.5%; with HCC-2998 colon, 100%. Besides, the growth in the test with KM12 colon was 111%.

The values above are taken from PubChem BioAssay (NCI).
